The record followed here is PubChem BioAssay.

Activity calls are given as the source filed them.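 The calls were made as follows: active = normalized viability below 100% at a tested concentration; inactive = the rest.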

The first assay in a line: drug combination growth inhibition, ovarian cancer – cell-based, oncology-focused library, rucaparib conditional, profiling panel (AID 1508598). As to conditions: patient-derived ovarian cancer cells, CellTiter-Glo viability, 144 h; at 0.0781 µM; OCI-C5x cells; without rucaparib; active compounds read low. For orientation: Cellular ATP, detected with luciferase, serves as a proxy for viable cell number.
The term viability denotes a read-out of living cells in per cent, often relative to untreated cells. As to `CC(C)[C@@]12O[C@@H]1[C@@H]1O[C@]13[C@]1(O[C@@H]1C[C@@H]1C4=C(CC[C@@]13C)C(=O)OC4)[C@@H]2O`, the viability is 9.36% (active).

In the case of `C/C(=C\c1csc(C)n1)[C@H]1C[C@@H]2O[C@]2(C)CCC[C@H](C)[C@H](O)[C@@H](C)C(=O)C(C)(C)[C@H](O)CC(=O)O1`, the viability is 27.6% (active).

Take `C/C(=C\c1csc(C)n1)[C@H]1C[C@@H]2O[C@@H]2CCC[C@H](C)[C@H](O)[C@@H](C)C(=O)C(C)(C)[C@H](O)CC(=O)O1`: the viability is 22.1% (active).

Still in this assay, the particulars now being: patient-derived ovarian cancer cells, CellTiter-Glo viability, 144 h; at 0.0781 µM; OCI-P5x cells; with rucaparib 20 µM; active compounds read low; 100% = cells with rucaparib alone.
Turning to `CC(C)[C@@]12O[C@@H]1[C@@H]1O[C@]13[C@]1(O[C@@H]1C[C@@H]1C4=C(CC[C@@]13C)C(=O)OC4)[C@@H]2O`, the viability was 11.1% (active).

`C/C(=C\c1csc(C)n1)[C@H]1C[C@@H]2O[C@]2(C)CCC[C@H](C)[C@H](O)[C@@H](C)C(=O)C(C)(C)[C@H](O)CC(=O)O1`: the viability was 45.8% (active).

With `C/C(=C\c1csc(C)n1)[C@H]1C[C@@H]2O[C@@H]2CCC[C@H](C)[C@H](O)[C@@H](C)C(=O)C(C)(C)[C@H](O)CC(=O)O1`, the viability was 57% (active).

The same assay, now with this note: patient-derived ovarian cancer cells, CellTiter-Glo viability, 144 h; at 0.0781 µM; OCI-P5x cells; without rucaparib; active compounds read low.
Consider `CC(C)[C@@]12O[C@@H]1[C@@H]1O[C@]13[C@]1(O[C@@H]1C[C@@H]1C4=C(CC[C@@]13C)C(=O)OC4)[C@@H]2O`, for which the viability was 9.41% (active).

As to `C/C(=C\c1csc(C)n1)[C@H]1C[C@@H]2O[C@]2(C)CCC[C@H](C)[C@H](O)[C@@H](C)C(=O)C(C)(C)[C@H](O)CC(=O)O1`, the viability was 16.3% (active).

In the case of `C/C(=C\c1csc(C)n1)[C@H]1C[C@@H]2O[C@@H]2CCC[C@H](C)[C@H](O)[C@@H](C)C(=O)C(C)(C)[C@H](O)CC(=O)O1`, the viability was 17.9% (active).

Staying with this assay, now noted: patient-derived ovarian cancer cells, CellTiter-Glo viability, 144 h; at 0.313 µM; OCI-C5x cells; with rucaparib 10 µM; active compounds read low; 100% = cells with rucaparib alone.
Take `CC(C)[C@@]12O[C@@H]1[C@@H]1O[C@]13[C@]1(O[C@@H]1C[C@@H]1C4=C(CC[C@@]13C)C(=O)OC4)[C@@H]2O`: the viability is 9.16% (active).

`C/C(=C\c1csc(C)n1)[C@H]1C[C@@H]2O[C@]2(C)CCC[C@H](C)[C@H](O)[C@@H](C)C(=O)C(C)(C)[C@H](O)CC(=O)O1`: the viability is 40.6% (active).

For `C/C(=C\c1csc(C)n1)[C@H]1C[C@@H]2O[C@@H]2CCC[C@H](C)[C@H](O)[C@@H](C)C(=O)C(C)(C)[C@H](O)CC(=O)O1`, the viability is 29.6% (active).

Staying with this assay, now noted: patient-derived ovarian cancer cells, CellTiter-Glo viability, 144 h; at 0.313 µM; OCI-C5x cells; without rucaparib; active compounds read low.
For `CC(C)[C@@]12O[C@@H]1[C@@H]1O[C@]13[C@]1(O[C@@H]1C[C@@H]1C4=C(CC[C@@]13C)C(=O)OC4)[C@@H]2O`, the viability was 10.5% (active).

For the compound `C/C(=C\c1csc(C)n1)[C@H]1C[C@@H]2O[C@]2(C)CCC[C@H](C)[C@H](O)[C@@H](C)C(=O)C(C)(C)[C@H](O)CC(=O)O1`, the viability is 35.3% (active).

Consider `C/C(=C\c1csc(C)n1)[C@H]1C[C@@H]2O[C@@H]2CCC[C@H](C)[C@H](O)[C@@H](C)C(=O)C(C)(C)[C@H](O)CC(=O)O1`, for which the viability was 24% (active).

Still in this assay, the particulars now being: patient-derived ovarian cancer cells, CellTiter-Glo viability, 144 h; at 0.313 µM; OCI-P5x cells; with rucaparib 20 µM; active compounds read low; 100% = cells with rucaparib alone.
Regarding `CC(C)[C@@]12O[C@@H]1[C@@H]1O[C@]13[C@]1(O[C@@H]1C[C@@H]1C4=C(CC[C@@]13C)C(=O)OC4)[C@@H]2O`, the viability was 12.1% (active).

Take `C/C(=C\c1csc(C)n1)[C@H]1C[C@@H]2O[C@]2(C)CCC[C@H](C)[C@H](O)[C@@H](C)C(=O)C(C)(C)[C@H](O)CC(=O)O1`: the viability is 44.8% (active).

Take `C/C(=C\c1csc(C)n1)[C@H]1C[C@@H]2O[C@@H]2CCC[C@H](C)[C@H](O)[C@@H](C)C(=O)C(C)(C)[C@H](O)CC(=O)O1`: the viability was 46.5% (active).

Still in this assay, the particulars now being: patient-derived ovarian cancer cells, CellTiter-Glo viability, 144 h; at 0.313 µM; OCI-P5x cells; without rucaparib; active compounds read low.
On to `CC(C)[C@@]12O[C@@H]1[C@@H]1O[C@]13[C@]1(O[C@@H]1C[C@@H]1C4=C(CC[C@@]13C)C(=O)OC4)[C@@H]2O`, for which the viability is 8.22% (active).

For the compound `C/C(=C\c1csc(C)n1)[C@H]1C[C@@H]2O[C@]2(C)CCC[C@H](C)[C@H](O)[C@@H](C)C(=O)C(C)(C)[C@H](O)CC(=O)O1`, the viability is 15.9% (active).

Regarding `C/C(=C\c1csc(C)n1)[C@H]1C[C@@H]2O[C@@H]2CCC[C@H](C)[C@H](O)[C@@H](C)C(=O)C(C)(C)[C@H](O)CC(=O)O1`, the viability is 15.9% (active).

Still in this assay, the particulars now being: patient-derived ovarian cancer cells, CellTiter-Glo viability, 144 h; at 1.25 µM; OCI-C5x cells; with rucaparib 10 µM; active compounds read low; 100% = cells with rucaparib alone.
On to `CC(C)[C@@]12O[C@@H]1[C@@H]1O[C@]13[C@]1(O[C@@H]1C[C@@H]1C4=C(CC[C@@]13C)C(=O)OC4)[C@@H]2O`, for which the viability was 9.48% (active).

For `C/C(=C\c1csc(C)n1)[C@H]1C[C@@H]2O[C@]2(C)CCC[C@H](C)[C@H](O)[C@@H](C)C(=O)C(C)(C)[C@H](O)CC(=O)O1`, the viability was 45.2% (active).

For the compound `C/C(=C\c1csc(C)n1)[C@H]1C[C@@H]2O[C@@H]2CCC[C@H](C)[C@H](O)[C@@H](C)C(=O)C(C)(C)[C@H](O)CC(=O)O1`, the viability was 25.2% (active).

Staying with this assay, now noted: patient-derived ovarian cancer cells, CellTiter-Glo viability, 144 h; at 1.25 µM; OCI-C5x cells; without rucaparib; active compounds read low.
For `CC(C)[C@@]12O[C@@H]1[C@@H]1O[C@]13[C@]1(O[C@@H]1C[C@@H]1C4=C(CC[C@@]13C)C(=O)OC4)[C@@H]2O`, the viability was 10% (active).

`C/C(=C\c1csc(C)n1)[C@H]1C[C@@H]2O[C@]2(C)CCC[C@H](C)[C@H](O)[C@@H](C)C(=O)C(C)(C)[C@H](O)CC(=O)O1`: the viability was 38.5% (active).

As for `C/C(=C\c1csc(C)n1)[C@H]1C[C@@H]2O[C@@H]2CCC[C@H](C)[C@H](O)[C@@H](C)C(=O)C(C)(C)[C@H](O)CC(=O)O1`, the viability was 24.3% (active).
